Active and inactive are the calls of the source.
Experiments:
[1] = system: PRMT1 (protein arginine N-methyltransferase 1); test: PRMT1 binders on small-molecule microarrays, primary screen, biochemical, small-molecule microarray, 635 nm fluorescence (AID 1088); details: small-molecule microarray binding, higher = more signal;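 further: binding of Prmt1 protein to compounds spotted on small-molecule microarray slides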
[2] = yeast growth modulation, basal conditions, primary screen, YJM789 clinical isolate, OD600, 24 h (AID 1089);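 further: growth of clinical yeast isolate S. cerevisiae YJM 789 seeded 1000 cells per well; test concentration not given here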; details: S. cerevisiae YJM789 growth, higher = more signal, called active from +8 up or from −8 down
[3] = fission yeast growth modulation, primary screen, strain 972, OD600, 24 h, no modulator (AID 1090);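 further: basal condition with compound alone and no growth modifier present; test concentration not given here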; details: S. pombe 972 growth, higher = more signal, called active from +8 up or from −8 down
[4] = S. cerevisiae growth modulation with rapamycin, primary screen, strain BY4716, OD600, 96 h (AID 1091); details: higher = more signal, called active from +8 up or from −8 down; further: test concentration not given here
[5] = molecular target: Torsin-1A-interacting protein 2 (Homo sapiens) (UniProt Q8NFQ8); test: LULL1 binders on small-molecule microarray, primary screen, cell lysate, human LULL1 lysate, 635/667 nm fluorescence (AID 1092); details: hLULL1 lysate binding, 635 nm fluorescence, higher = more signal;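 further: probe is lysate of COS7 cells overexpressing human LULL1; score merges per-feature 667 nm fluorescence with signal-to-noise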
Torsin-1A-interacting protein 2 (Homo sapiens), sequence (Q8NFQ8 whole entry, looked up): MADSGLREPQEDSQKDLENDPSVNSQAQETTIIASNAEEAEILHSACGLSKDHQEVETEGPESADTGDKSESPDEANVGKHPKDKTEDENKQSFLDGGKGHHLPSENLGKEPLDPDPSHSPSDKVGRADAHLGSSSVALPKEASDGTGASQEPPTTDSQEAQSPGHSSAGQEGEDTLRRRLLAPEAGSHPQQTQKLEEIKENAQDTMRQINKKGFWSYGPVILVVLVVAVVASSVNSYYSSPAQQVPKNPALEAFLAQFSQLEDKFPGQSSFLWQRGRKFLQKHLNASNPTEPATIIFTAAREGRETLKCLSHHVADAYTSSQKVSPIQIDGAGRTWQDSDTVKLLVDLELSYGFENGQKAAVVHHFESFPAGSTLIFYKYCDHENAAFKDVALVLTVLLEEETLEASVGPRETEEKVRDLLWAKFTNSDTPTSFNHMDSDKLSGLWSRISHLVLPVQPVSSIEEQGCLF

[6] = E. coli growth modulation, two-sided OD650, primary screen, E. coli filamentation project, strain DRC41, 24 h (AID 1093); details: OD650, 24 h, higher = more signal, called active from +8 up or from −8 down;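 further: MC1000 strain lacking acrAB efflux and sulA so SOS filamentation is blocked; test concentration not given here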
[7] = small-molecule microarray binders of probe aLefty2, primary screen, biochemical, biotinylated probe, 635/667 nm fluorescence (AID 1094); details: higher = more signal;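 further: score merges spot fluorescence near 667 nm with spot signal-to-noise ratio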
[8] = system: Noggin (protein binding on small-molecule microarray); test: Noggin binders on small-molecule microarray, primary screen, biochemical, 635/667 nm fluorescence (AID 1095); details: 635 nm fluorescence, higher = more signal;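 further: score merges 667 nm feature fluorescence with signal to noise over triplicate slides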
[9] = molecular target: Neurogenic locus notch homolog protein 3 (Homo sapiens) (UniProt Q9UM47); test: NOTCH3 binders on small-molecule microarray, primary screen, biochemical, 635/667 nm fluorescence (AID 1096); details: NOTCH3 binding, 635 nm fluorescence, higher = more signal
Neurogenic locus notch homolog protein 3 (Homo sapiens), sequence (Q9UM47 whole entry, looked up): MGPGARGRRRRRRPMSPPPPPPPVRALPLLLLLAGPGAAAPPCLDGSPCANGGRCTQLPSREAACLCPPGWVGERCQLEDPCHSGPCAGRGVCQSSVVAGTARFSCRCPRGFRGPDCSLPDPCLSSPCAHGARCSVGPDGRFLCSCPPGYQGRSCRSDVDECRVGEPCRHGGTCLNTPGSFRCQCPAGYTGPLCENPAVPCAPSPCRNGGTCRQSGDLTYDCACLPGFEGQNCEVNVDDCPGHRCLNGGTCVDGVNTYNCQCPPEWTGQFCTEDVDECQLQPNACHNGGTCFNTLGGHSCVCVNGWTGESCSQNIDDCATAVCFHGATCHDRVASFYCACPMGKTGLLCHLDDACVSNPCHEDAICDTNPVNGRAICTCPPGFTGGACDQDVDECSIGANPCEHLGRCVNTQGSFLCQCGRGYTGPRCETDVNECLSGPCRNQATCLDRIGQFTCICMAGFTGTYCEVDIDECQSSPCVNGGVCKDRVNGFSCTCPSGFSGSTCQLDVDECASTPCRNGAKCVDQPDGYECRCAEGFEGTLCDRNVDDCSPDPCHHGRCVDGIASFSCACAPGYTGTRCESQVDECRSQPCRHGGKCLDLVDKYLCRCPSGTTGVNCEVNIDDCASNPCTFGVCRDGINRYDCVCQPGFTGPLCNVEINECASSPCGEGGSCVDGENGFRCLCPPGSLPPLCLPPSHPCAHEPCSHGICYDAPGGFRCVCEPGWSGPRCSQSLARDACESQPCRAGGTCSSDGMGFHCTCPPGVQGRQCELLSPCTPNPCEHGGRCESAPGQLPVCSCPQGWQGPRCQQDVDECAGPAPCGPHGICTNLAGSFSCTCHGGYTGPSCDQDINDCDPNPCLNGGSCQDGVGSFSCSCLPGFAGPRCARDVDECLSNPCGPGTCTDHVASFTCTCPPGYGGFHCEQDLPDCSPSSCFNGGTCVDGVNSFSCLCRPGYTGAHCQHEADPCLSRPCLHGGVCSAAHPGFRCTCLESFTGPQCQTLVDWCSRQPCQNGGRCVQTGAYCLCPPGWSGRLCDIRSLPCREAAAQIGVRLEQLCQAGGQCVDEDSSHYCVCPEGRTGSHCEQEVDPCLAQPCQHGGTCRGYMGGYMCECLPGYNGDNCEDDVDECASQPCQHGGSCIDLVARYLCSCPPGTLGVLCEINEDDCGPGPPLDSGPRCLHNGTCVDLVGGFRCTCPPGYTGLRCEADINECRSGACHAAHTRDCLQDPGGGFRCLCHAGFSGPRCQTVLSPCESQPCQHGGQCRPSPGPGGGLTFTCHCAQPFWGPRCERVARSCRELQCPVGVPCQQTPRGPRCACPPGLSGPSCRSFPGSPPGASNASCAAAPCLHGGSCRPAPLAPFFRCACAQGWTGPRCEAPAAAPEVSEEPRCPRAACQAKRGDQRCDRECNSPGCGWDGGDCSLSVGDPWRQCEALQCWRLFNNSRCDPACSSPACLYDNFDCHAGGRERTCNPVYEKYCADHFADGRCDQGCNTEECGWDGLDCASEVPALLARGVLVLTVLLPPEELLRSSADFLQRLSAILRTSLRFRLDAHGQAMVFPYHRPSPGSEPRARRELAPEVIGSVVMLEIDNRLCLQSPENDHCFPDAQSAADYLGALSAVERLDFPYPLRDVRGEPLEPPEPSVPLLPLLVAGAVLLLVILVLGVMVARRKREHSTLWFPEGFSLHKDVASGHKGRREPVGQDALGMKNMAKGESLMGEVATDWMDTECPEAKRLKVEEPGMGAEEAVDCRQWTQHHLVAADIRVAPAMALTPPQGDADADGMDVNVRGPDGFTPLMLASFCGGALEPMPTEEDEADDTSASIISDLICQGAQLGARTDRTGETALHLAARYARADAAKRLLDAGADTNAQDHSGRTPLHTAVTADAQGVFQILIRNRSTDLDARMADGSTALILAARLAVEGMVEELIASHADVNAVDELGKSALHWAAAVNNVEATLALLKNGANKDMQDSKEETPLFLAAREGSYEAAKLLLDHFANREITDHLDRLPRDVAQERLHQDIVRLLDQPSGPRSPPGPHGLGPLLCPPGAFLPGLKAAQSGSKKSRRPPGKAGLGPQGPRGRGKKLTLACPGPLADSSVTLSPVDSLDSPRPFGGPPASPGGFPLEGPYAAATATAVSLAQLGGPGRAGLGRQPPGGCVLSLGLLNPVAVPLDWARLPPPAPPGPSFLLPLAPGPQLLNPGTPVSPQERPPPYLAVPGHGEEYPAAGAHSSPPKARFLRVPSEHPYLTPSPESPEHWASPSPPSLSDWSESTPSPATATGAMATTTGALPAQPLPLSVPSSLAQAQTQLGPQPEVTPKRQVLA

[10] = small-molecule microarray binders of probe aEGFR, primary screen, biochemical, biotinylated probe, 635/667 nm fluorescence (AID 1097); details: higher = more signal;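 further: probe is a biotinylated anti-EGFR antibody binding compounds printed on slides; score combines fluorescence near 667 nm and signal to noise of each spot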
[11] = system: Plasmodium falciparum Sir2 (PF13_0152, Sir2A); test: pfSir2 binders on small-molecule microarrays, primary screen, biochemical, small-molecule microarray, 635 nm fluorescence (AID 1098); details: small-molecule microarray binding, fluorescence 635 nm; higher = more signal;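 further: score merges spot fluorescence intensity with its signal-to-noise ratio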
[12] = small-molecule microarray binders of probe aDKK1, primary screen, biochemical, biotinylated probe, 635/667 nm fluorescence (AID 1099); details: higher = more signal;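 further: score merges 667nm spot fluorescence with signal to noise across triplicate slides; reference of the scale not given here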
[13] = small-molecule microarray binders of probe aCHRDL2, primary screen, biochemical, biotinylated probe, 635/667 nm fluorescence (AID 1100); details: higher = more signal
[14] = splicing luciferase reporter signal modulators, primary screen, spliceosome inhibition project, cell-based, HEK293, splice +/- reporter (AID 1101); details: luminescence, 24 h, higher = more signal, called active from +8 up or from −8 down;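 further: HEK293 cells carrying a splicing-competent luciferase reporter gene; test concentration not given here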
[15] = molecular target: Fibroblast growth factor 10 (Homo sapiens) (UniProt O15520); test: FGF10 binders on small-molecule microarrays, primary screen, biochemical, small-molecule microarray, 635 nm fluorescence (AID 1102); details: FGF10 binding, fluorescence 635 nm, higher = more signal
Fibroblast growth factor 10 (Homo sapiens), sequence (O15520 whole entry, looked up): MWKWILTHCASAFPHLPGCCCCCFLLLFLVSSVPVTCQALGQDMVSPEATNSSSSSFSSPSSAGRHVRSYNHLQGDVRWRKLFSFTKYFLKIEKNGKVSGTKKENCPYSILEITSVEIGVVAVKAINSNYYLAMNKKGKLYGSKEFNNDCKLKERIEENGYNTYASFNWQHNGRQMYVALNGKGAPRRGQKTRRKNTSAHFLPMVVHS

[16] = system: glycogen synthase kinase-3 (GSK3A per assay name; protocol says GSK3B); test: GSK3 binders on small-molecule microarrays, primary screen, biochemical, small-molecule microarray, 635 nm fluorescence, GSK3A (AID 1103); details: small-molecule microarray binding, fluorescence 635 nm; higher = more signal; further: the record names both GSK3A and GSK3B
[17] = molecular target: Epidermal growth factor receptor (Homo sapiens) (UniProt P00533); test: EGFR binders on small-molecule microarrays, primary screen, biochemical, small-molecule microarray, 635 nm fluorescence (AID 1104); details: EGFR binding, higher = more signal;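 further: score merges 667 nm emission intensity with spot signal to noise over triplicate slides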
Epidermal growth factor receptor (Homo sapiens), sequence (P00533 whole entry, looked up): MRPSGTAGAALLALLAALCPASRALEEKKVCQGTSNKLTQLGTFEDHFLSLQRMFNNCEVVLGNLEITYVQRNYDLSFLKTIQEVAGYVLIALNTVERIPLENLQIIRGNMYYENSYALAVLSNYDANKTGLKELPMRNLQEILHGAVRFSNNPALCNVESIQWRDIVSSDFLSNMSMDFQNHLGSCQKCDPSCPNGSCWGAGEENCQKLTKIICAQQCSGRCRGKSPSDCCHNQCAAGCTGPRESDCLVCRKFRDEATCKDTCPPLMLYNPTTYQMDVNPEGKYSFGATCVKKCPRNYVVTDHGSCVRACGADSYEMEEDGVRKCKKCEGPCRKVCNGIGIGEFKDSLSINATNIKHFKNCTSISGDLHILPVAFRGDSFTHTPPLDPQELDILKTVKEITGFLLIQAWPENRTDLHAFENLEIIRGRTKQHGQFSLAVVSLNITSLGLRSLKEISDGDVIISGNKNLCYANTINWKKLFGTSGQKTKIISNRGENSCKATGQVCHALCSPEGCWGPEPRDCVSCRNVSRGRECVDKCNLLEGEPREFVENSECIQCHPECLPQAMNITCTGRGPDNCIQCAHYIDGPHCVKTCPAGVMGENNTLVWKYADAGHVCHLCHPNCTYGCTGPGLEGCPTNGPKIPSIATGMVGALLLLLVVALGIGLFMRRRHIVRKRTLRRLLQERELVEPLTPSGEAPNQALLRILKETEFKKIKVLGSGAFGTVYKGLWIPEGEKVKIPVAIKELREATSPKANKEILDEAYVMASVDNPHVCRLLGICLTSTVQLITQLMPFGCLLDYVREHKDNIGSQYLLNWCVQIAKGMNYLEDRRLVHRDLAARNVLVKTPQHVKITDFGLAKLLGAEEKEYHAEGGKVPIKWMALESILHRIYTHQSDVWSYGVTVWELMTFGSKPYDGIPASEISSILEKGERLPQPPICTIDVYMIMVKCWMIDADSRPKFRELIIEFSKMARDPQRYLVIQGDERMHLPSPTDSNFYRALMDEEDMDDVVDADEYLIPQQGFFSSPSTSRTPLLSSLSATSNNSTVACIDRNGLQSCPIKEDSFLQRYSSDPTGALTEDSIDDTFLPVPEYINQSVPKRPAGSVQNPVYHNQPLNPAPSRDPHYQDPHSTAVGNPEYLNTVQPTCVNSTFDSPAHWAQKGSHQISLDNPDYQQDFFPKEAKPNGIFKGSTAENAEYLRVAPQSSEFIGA

[18] = molecular target: Follistatin-related protein 3 (Homo sapiens) (UniProt O95633); test: FSTL3 binders on small-molecule microarrays, primary screen, biochemical, small-molecule microarray, 635 nm fluorescence (AID 1105); details: FSTL3 binding, higher = more signal;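 further: score merges emission near 667 nm and signal to noise per printed spot across three slides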
Follistatin-related protein 3 (Homo sapiens), sequence (O95633 whole entry, looked up): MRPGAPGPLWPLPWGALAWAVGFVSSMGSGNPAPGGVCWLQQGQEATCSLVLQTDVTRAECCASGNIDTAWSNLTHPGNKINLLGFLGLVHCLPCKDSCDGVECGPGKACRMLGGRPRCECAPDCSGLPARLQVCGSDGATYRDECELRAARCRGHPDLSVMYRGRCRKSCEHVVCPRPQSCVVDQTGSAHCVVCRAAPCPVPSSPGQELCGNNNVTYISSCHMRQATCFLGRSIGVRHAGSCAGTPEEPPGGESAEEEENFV

[19] = molecular target: Dickkopf-related protein 1 (Homo sapiens) (UniProt O94907); test: DKK1 binders on small-molecule microarrays, primary screen, biochemical, small-molecule microarray, 635 nm fluorescence scan (AID 1106); details: DKK1 binding, higher = more signal;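 further: score merges emission near 667 nm with signal to noise over three replicate slides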
Dickkopf-related protein 1 (Homo sapiens), sequence (O94907 whole entry, looked up): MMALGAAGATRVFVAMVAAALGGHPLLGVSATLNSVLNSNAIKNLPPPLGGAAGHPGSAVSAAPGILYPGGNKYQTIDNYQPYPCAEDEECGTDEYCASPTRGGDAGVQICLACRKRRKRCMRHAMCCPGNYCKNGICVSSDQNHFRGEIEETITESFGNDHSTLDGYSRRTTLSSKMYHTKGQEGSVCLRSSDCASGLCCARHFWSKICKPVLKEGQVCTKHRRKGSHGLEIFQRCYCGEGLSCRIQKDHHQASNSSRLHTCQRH

[20] = system: Inhibin beta A chain (activin A); test: INHBA (activin A) binders on microarrays, primary screen, biochemical, small-molecule microarray, 635 nm fluorescence scan (AID 1107); details: small-molecule microarray binding, higher = more signal;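 further: mouse activin A protein probed at 4.33 µg/mL on printed slides; score merges bound-protein fluorescence near 667 nm with spot signal-to-noise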

SMILES | composite z-score [1] | z-score [2] | z-score [3] | z-score [4] | composite z-score [5] | z-score [6] | composite z-score [7] | composite z-score [8] | composite z-score [9] | composite z-score [10] | composite z-score [11] | composite z-score [12] | composite z-score [13] | z-score [14] | composite z-score [15] | composite z-score [16] | composite z-score [17] | composite z-score [18] | composite z-score [19] | composite z-score [20]
C=C(C)[C@@H]1CC=C(C(O)C2C=CC3C(=O)N(Cc4ccccc4)C(=O)C3N2n2cnnc2)CC1 (stereo not given in full) | -0.0461 | -0.542 (inactive) | 0.312 (inactive) | 0.112 (inactive) | 1.3 | -0.0792 (inactive) | 0.0864 | -0.305 | -0.191 | -0.161 | 0.827 | 0.546 | 1.11 | -0.925 (inactive) | -0.394 | -0.724 | -0.608 | -0.739 | -0.665 | 1.34
CC(C)(C)OC(=O)CC[C@@]1(C(=O)N2CCOCC2)N=C(c2ccc(OCCCO)cc2)O[C@@H]1c1ccccc1N=[N+]=[N-] | 1.53 | 0.501 (inactive) | -0.165 (inactive) | 0.404 (inactive) | 3.67 | 1.29 (inactive) | 0.0769 | 0.952 | 1.06 | 0.127 | 1.3 | 0.981 | 1.04 | -1.07 (inactive) | 1.33 | 0.451 | 0.295 | 1.13 | 0.458 | 1.03
[N-]=[N+]=NCc1ccccc1C[C@]1(C(=O)NCCN2CCOCC2)N=C(c2ccc(OCCCO)cc2)O[C@H]1c1ccccc1CN=[N+]=[N-] | 1.53 | -2.57 (inactive) | -0.847 (inactive) | -0.802 (inactive) | -3.05 | 1.2 (inactive) | 0.111 | 1.16 | 1.08 | 0.0278 | 1.5 | 0.304 | 0.71 | -1.27 (inactive) | 1.48 | 1.32 | 0.357 | 0.535 | 0.16 | 0.928
COc1c(C)cc(-c2cc3c(c(-c4ccccc4)n2)[Si](C(C)C)(C(C)C)O[C@H]3c2ccccc2)cc1C | 0.431 | -0.336 (inactive) | -0.253 (inactive) | 0.0998 (inactive) | 0.0055 | -1.1 (inactive) | -0.166 | 0.37 | 0.418 | -0.0359 | -0.14 | -0.16 | -0.327 | 0.139 (inactive) | 0.397 | 0.02 | 0.0111 | 0.168 | 0.211 | 0.0244
COC(=O)c1c(CC[C@@H](CO)NC(=O)Nc2ncn[nH]2)oc(C(=O)Cc2ccccc2)c1C(=O)OC | 1.08 | -0.342 (inactive) | 0.387 (inactive) | 0.285 (inactive) | 2.99 | -0.871 (inactive) | -0.016 | 0.565 | 1.17 | -0.0697 | 0.0638 | 0.0272 | -0.0621 | 0.801 (inactive) | 1.08 | 0.938 | 0.596 | 1.01 | 0.957 | 0.616
CC(C)CNC(=O)[C@@]1(C)c2ccccc2C(=O)N(C(C)C)[C@H]1c1ccc(CO)cc1 | -1.32 | 0.0968 (inactive) | 0.481 (inactive) | 0.0297 (inactive) | 1.16 | -0.0935 (inactive) | 0.44 | -0.933 | -2.11 | 0.0744 | 1.09 | 0.0084 | 0.567 | -0.0251 (inactive) | -1.42 | -1.29 | -0.741 | -0.542 | -0.854 | 1.26
C=CC[C@]1(C(=O)O)N=C(c2ccc(OCCCO)cc2)O[C@H]1c1ccccc1CN=[N+]=[N-] | -0.697 | 0.442 (inactive) | 0.263 (inactive) | 0.602 (inactive) | 1.55 | 0.143 (inactive) | -0.135 | -0.383 | -0.522 | -0.0239 | 1.74 | 0.177 | 0.559 | -0.611 (inactive) | -0.222 | -0.341 | -0.0348 | 0.0521 | -0.128 | 1.35
CCOC(=O)N1C(c2ccc(OCCCO)cc2)=NC(C(=O)OC)N1C(=O)OCC (stereo not given) | 1.54 | -0.925 (inactive) | -0.265 (inactive) | -1.32 (inactive) | 3.21 | 1.2 (inactive) | 0.174 | 1.42 | 1.09 | -0.0325 | 0.587 | -0.164 | 0.0258 | -0.641 (inactive) | 0.909 | 1.28 | 0.431 | 1.39 | 0.471 | -0.298
CCCNC(=O)[C@@]1(C)c2ccccc2C(=O)N(C(C)C)[C@H]1c1ccc(CO)cc1 | -0.535 | -0.141 (inactive) | -0.712 (inactive) | -0.397 (inactive) | 2.75 | -1.2 (inactive) | 0.0692 | -0.827 | -1.05 | -0.174 | 1.2 | 0.695 | 1.09 | 0.208 (inactive) | -0.668 | -0.743 | -1.14 | -0.737 | -0.612 | -0.105
O=C(NCc1ccccc1)[C@@H]1c2ccccc2C(=O)N(Cc2cc(F)cc(C(F)(F)F)c2)[C@H]1c1ccc(CO)cc1 | 1.49 | 0.314 (inactive) | 0.252 (inactive) | -0.319 (inactive) | 2.82 | 0.387 (inactive) | -0.103 | 0.561 | 0.791 | 0.021 | 1.09 | 0.125 | 0.519 | -0.945 (inactive) | 0.29 | 0.243 | -0.0881 | 0.588 | -0.0135 | 0.517

From PubChem BioAssay
